Test results as given in PubChem BioAssay.

Experiments:
[1] = target: Tumor necrosis factor receptor superfamily member 10B (Homo sapiens) (UniProt O14763); test: viability loss of caspase-8 NB7 cells with TRAIL – with/without TRAIL, luminescence panel, confirmation (AID 651596); details: NB7 neuroblastoma + caspase-8, TRAIL sensitization, NB7 Caspase-8, with TRAIL, mean of runs, at 10 µM, stronger effect = higher value
[2] = as above; details: NB7 neuroblastoma + caspase-8, without TRAIL, NB7 Caspase-8, without TRAIL, mean of runs, at 10 µM

Sequence of Tumor necrosis factor receptor superfamily member 10B (Homo sapiens) (O14763 whole entry, looked up): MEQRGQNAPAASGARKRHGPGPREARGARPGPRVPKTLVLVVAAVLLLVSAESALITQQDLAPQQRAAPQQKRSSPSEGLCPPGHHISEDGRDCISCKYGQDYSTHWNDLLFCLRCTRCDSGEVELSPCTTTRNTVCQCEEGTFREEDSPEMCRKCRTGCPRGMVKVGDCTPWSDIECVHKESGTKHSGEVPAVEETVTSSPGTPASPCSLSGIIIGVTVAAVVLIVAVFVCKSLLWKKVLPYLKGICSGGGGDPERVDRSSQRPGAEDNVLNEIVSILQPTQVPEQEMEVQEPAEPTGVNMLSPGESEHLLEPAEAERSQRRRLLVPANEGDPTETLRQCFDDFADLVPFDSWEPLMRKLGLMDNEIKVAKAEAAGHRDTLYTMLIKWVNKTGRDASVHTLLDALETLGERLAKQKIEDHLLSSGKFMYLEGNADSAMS

Row | SMILES | activity [1] [%] | activity [2] [%]
1 | Cc1cc(C(=O)Nc2sc3c(c2C#N)CCCC3)no1 | 53 | 52.5
2 | C/C(=N\NC(=O)c1cc(O)ccc1O)c1cccc(NC(=O)c2ccc(Cl)cc2)c1 | 40.8 | 24.6
3 | CCOc1ccc(C(=O)Nc2cc(C)c3c(=O)oc4ccccc4c3n2)cc1 | 61.2 | 62.1
4 | O=c1c2c(-c3ccccc3)csc2nc2c3ccccc3c(NCCN3CCOCC3)nn12 | 89.5 | 90.1
5 | COc1ccc(C)c2sc(N(CCCN(C)C)C(=O)c3ccc(S(=O)(=O)N4CCc5ccccc5C4)cc3)nc12 | 95.1 | 99.4
6 | COc1ccc2nc(Cl)c(/C=N/Nc3ccccn3)cc2c1 | 64.5 | 59.5
7 | COc1ccc(CN(C(=O)CSc2nnc(-c3ccccc3C)o2)c2ccc(F)cc2)cc1 | 97.9 | 97.3
8 | Cc1nc2sc(-c3ccccc3)cc2c(=O)n1N | 59.7 | 44.8
9 | COc1cc(C(=O)Oc2ccccc2/C=N/NC(=O)c2ccc(C)cc2)cc(OC)c1OC | 51 | 52.7
10 | CCCc1c(C(=O)N/N=C/C=C/c2ccccc2)nnn1-c1nonc1N | 47.5 | 50.4
11 | O=C(Nc1cccc(Cl)c1)c1nc[nH]c1C(=O)NCCCNC(=O)c1[nH]cnc1C(=O)Nc1cccc(Cl)c1 | 45.5 | 77.4
12 | CCCC(=O)Nc1ccc(C(=O)N/N=C/c2ccc[nH]2)cc1 | 98.5 | 97.8
13 | CCOc1ccc(OCc2cccc(C(=O)N3CCOCC3)c2)cc1 | 58.8 | 55.5
14 | Cc1ccc(NC(=O)c2ccc3nsnc3c2)c(Cl)c1 | 60.6 | 58.2
15 | Cc1nc2cc(NC(=O)Nc3nccs3)ccc2n1C | 63.5 | 60.8
16 | Cc1ccc(-c2nc3ccccc3[nH]2)s1 | 58.9 | 58.2
17 | COc1ccc(C(=O)Nc2nnc(SCC(=O)NC3CCCC3)s2)c(OC)c1 | 74.1 | 69.8
18 | Cc1cccc2sc(NNC(=O)c3ccc(S(=O)(=O)N4CC(C)CC(C)C4)cc3)nc12 (configuration not stated) | 55.6 | 49.8
19 | COc1ccc(/C=C2\Oc3ccccc3C2=O)cc1 | 76.7 | 74.3
20 | Nc1nc(N)c(-c2cccc(C(F)(F)F)c2)c(Cc2cccc(C(F)(F)F)c2)n1 | 81.6 | 80.7
21 | CC(=O)c1cc(F)ccc1OCC(=O)Nc1ccc2c(c1)OCO2 | 72.3 | 68.3
22 | COc1ccc(/C=C2/Sc3ccc(C(=O)NCCN4CCCCCC4)cc3NC2=O)cc1 | 67.8 | 94.7
23 | COc1ccc(-c2cc(C(=O)N3CCCC3)no2)cc1 | 64.9 | 59.8
24 | O=C(Nc1ccc2c(c1)OCCO2)c1ccc(Br)s1 | 74.3 | 66.8
25 | CCOc1cccc2cc(-c3nnc(NCc4ccco4)s3)c(=O)oc12 | -11.9 | -7.67
26 | Cc1ccc(S(=O)(=O)N2C[C@H]3[C@H]4C(=O)N(C5CCCCC5)C(=O)[C@H]4CC(=O)[C@H]3[C@@H]2c2cccc3ccccc23)cc1 | -8.53 | -13.6

Row | SMILES | activity [1] [%] | activity [2] [%]
27 | CCCCCCCCCCCCCCCC[n+]1ccc(C(N)=O)cc1 | 92.1 | 88.5
28 | CCCCC[C@@H](C)N1C[C@H](COCc2ccccc2)Oc2cc(N3CC[C@@H](N(C)C)C3)ccc2S1(=O)=O | 13 | 43.6
29 | COc1ccc(/C(N)=N/OC(=O)c2ccc(OC)c([N+](=O)[O-])c2)cc1OC | 92.1 | 84.7
30 | O=C(Nc1ccc(O)cc1)c1ccc(NC(=O)c2cccs2)cc1 | 85.2 | 84.8
31 | Cc1ccc(O)c(-c2cc(-c3ccc(F)cc3)no2)c1 | 71.2 | 57.8
32 | C/C(=N\NC(=O)c1ccccc1O)c1ccc(Br)s1 | 57.8 | 69.5
33 | O=C(Nc1nc2c(s1)CCCC2)c1cccs1 | 71.3 | 82.1
34 | CN(C)c1ncnc2c1ncn2C1OC(CO)C(O)C1O (configuration not stated) | 57.1 | 45.3
35 | COc1ccc(-c2cn3ccccc3n2)cc1 | 88 | 87.1
36 | COc1ccc(/C=N/Nc2nnc(Cc3ccccc3)c(=O)[nH]2)cc1OC | 60.6 | 59.2
37 | O=C1C(=Cc2ccc(F)cc2)CCc2ccccc21 | 82.8 | 76.7
38 | Cc1ccc(NC2=Nc3ccccc3CS2)cc1 | 57.4 | 38
39 | CC1(C)Cc2c(sc(NC(=O)COc3cccc4ccccc34)c2C#N)C(C)(C)N1 | 85.3 | 94.1
40 | Cc1cc(C(=O)COC(=O)c2cccn2C)c(C)n1Cc1ccco1 | 54.5 | 39.2
41 | C#CCSc1nnc(CSc2nc3ccccc3s2)n1-c1ccccc1 | 95.3 | 94.8
42 | N#Cc1ccccc1NC(=O)COC(=O)/C=C/c1cn(-c2ccccc2)nc1-c1ccc(Cl)cc1 | 39.5 | 80.4
43 | CCOC(=O)c1cccc(NC(=O)/C=C/c2ccc3c(c2)OCO3)c1 | 78.9 | 78.7
44 | O=C(/C=C/C(Cl)(Cl)Cl)Nc1ccc(Cl)cc1 | 98.8 | 98.9
45 | NC(=O)c1c(NC(=O)c2cc3ccccc3o2)sc2c1CCC2 | 56 | 42.8
46 | CC(C)(C)Nc1ncnc2c1cnn2-c1ccccc1 | 73.8 | 69.5
47 | NC(=O)c1ccsc1NC(=O)c1ccc2c(c1)CCCC2 | 89.5 | 86.7
48 | O=C(CSc1nnc(-c2ccc(O)cc2)o1)Nc1cccc(O)c1 | 50.6 | 55.7
49 | Cc1nc(NCC2CCCO2)nc2c1C(=O)CC(C)C2 (configuration not stated) | 33 | 40.6
50 | S=c1nc[nH]c2nc[nH]c12 | 64.5 | 69
51 | CSc1ncccc1C(=O)OCC(=O)c1cc(C)n(CC2CCCO2)c1C (configuration not stated) | 44 | 23.6
52 | COc1ccc(C2C(C(=O)N3CCN(c4ccccc4)CC3)c3ccccc3C(=O)N2C)cc1 (configuration not stated) | 69.5 | 66.3

Row | SMILES | activity [1] [%] | activity [2] [%]
53 | CC(C)c1ccc(/C=c2\sc3n(c2=O)C(N)=C(C#N)C(c2ccc(C(C)C)cc2)C=3C(N)=O)cc1 (configuration not stated) | 76.7 | 77.9
54 | CS/C(Nc1cc(Cl)ccc1Cl)=C(/C#N)C(=O)c1ccco1 | 60.1 | 65.6
55 | CC1(C)N=C(N)N=C(N)N1c1ccc(OCC(=O)N2CCOCC2)c(Cl)c1 | 81.6 | 86
56 | Cn1cnc([N+](=O)[O-])c1Sc1nc(N)nc2c1ncn2C1OC(CO)C(O)C1O (configuration not stated) | 66.8 | 75.4
57 | CCCCN(C)C(=O)c1cc2cc3ccc(OC)cc3nc2s1 | 69.9 | 70.3
58 | O=c1[nH]c(Nc2nc3ccccc3o2)nc2c1CCCC2 | 79.8 | 57
59 | NC(N)=Nc1ccc(C=C2C=Cc3ccccc32)cc1 | 96.6 | 68.5
60 | Cc1nc(NC(=S)NC(=O)c2ccccc2)sc1C | 57.1 | 57
61 | CCOC(=O)c1sc(N(Cc2ccccc2)C(=O)CCl)nc1C | 99.1 | 76.5
62 | O=C(N/N=C/C=C/c1ccccc1)c1cc2c(ccc3ccccc32)o1 | 62.1 | 56.4
63 | Cn1c(-c2ccccc2)cc2onc(-c3ccccc3)c2c1=O | 85.5 | 85.7
64 | Clc1ccc(-n2ncc3c(N4CCCC4)ncnc32)cc1 | 66.2 | 53.2
65 | CSc1nnc(NC(=O)c2nc(S(=O)(=O)Cc3cccc(C)c3)ncc2Cl)s1 | 93 | 88.3
66 | Clc1ccc(-c2nnc(-c3ccccc3)o2)c(Cl)c1 | 81.8 | 79
67 | CCC(=O)Nc1cc2nn(-c3ccccc3)nc2cc1Cl | 67.5 | 65.9
68 | COc1ccc(C2CC(c3cccs3)=NN2C(=O)CCl)cc1OC (configuration not stated) | 98.7 | 98.7
69 | c1ccn2cc(-c3ccc4c(c3)OCCO4)nc2c1 | 89 | 86
70 | Cc1ccc(C2CC(c3cccs3)=NN2C(=O)CCl)cc1 (configuration not stated) | 98.8 | 98
71 | CN(C)c1ccc(-c2nc3ccccn3c2/N=C/c2ccc(Br)cc2)cc1 | 69.3 | 47
72 | N/C(=N\OC(=O)c1ccc(Cl)cc1)c1ccn[nH]1 | 94.7 | 91
73 | COc1ccc(/C=C/C(=O)c2c(O)cc(C)oc2=O)c(OC)c1 | 91.1 | 92.5
74 | Cc1occc1C(=O)O/N=C(\N)c1ccccc1 | 89.7 | 92.8
75 | O=C(Nc1nc(=O)c2ccccc2s1)c1ccc(F)cc1 | 64.8 | 72.2
76 | CCCCCCCCOC(=O)c1cc([N+](=O)[O-])c(Sc2ncnc3nc[nH]c23)c([N+](=O)[O-])c1 | 64.1 | 62
